Test results from PMC4336329 (PLoS ONE, 2015).
Screen size: about 310,000 compounds; about 14,000 (4.5%) showed an effect of 50% or more. The effect is printed as a negative number. Only a selection was taken, and strong results are over-represented in it overall.

target: human ether-à-go-go-related gene (hERG) potassium channel (human, UniProt Q12809); assay: primary screen, population patch clamp on CHO cells stably expressing hERG; higher = less effect of the substance
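Further: peak tail current of the secondary pulse compared with the same well before compound.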

Sequence of human ether-à-go-go-related gene (hERG) potassium channel (Q12809 whole entry, looked up): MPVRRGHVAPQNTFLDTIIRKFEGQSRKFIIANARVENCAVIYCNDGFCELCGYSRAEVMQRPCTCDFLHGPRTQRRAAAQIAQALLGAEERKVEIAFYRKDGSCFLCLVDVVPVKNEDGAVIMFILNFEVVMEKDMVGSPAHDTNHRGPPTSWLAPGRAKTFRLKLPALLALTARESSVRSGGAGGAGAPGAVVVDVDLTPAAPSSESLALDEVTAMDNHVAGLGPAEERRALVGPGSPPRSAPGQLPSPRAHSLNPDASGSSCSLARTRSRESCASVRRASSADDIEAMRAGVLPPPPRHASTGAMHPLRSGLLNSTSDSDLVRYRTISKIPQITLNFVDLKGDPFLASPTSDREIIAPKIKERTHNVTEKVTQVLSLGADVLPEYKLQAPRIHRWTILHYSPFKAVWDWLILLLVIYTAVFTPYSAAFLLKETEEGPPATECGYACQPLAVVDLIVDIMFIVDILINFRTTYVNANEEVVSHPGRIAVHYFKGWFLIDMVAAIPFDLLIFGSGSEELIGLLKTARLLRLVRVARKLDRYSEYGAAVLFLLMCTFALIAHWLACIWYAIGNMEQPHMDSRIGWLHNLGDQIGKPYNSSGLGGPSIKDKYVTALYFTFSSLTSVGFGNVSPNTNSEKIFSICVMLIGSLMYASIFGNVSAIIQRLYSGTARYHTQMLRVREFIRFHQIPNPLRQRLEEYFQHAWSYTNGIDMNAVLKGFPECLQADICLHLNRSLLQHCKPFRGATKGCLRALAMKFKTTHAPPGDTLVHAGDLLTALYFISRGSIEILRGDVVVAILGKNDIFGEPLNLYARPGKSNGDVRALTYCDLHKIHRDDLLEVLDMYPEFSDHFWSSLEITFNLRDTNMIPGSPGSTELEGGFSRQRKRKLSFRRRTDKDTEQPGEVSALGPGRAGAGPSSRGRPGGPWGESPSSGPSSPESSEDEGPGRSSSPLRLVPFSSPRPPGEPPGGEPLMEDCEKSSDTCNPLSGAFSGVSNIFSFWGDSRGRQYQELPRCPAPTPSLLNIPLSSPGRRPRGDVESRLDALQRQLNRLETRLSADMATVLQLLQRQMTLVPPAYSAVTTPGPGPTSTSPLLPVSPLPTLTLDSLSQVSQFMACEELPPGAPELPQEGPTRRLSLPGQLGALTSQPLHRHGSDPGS

SMILES	hERG current change (%, negative = inhibition) at 10uM
O=C1CCCN1CCCNS(=O)(=O)c1cccc(F)c1	25.9%
Nc1nnc(SCC(=O)NNC(=O)c2ccc(Cl)cc2)s1	-0.0303%
CCOC(=O)c1csc(NC(=O)c2ccc(OCC)cc2)n1	-14.9%
CCN(CC)CCNC(=S)Nc1ccc2nc(N3CCCC3)cc(C)c2c1	-8.93%
CC(=O)c1cn(C)c(=O)n(C)c1=O	4.7%
C=CCn1c(O)c(C(CC)=Nc2cccc(C(=O)O)c2)c(=O)[nH]c1=O	11.6%
CCOc1ccc(CN2CCN(Cc3cnn(CC)c3C)CC2CCO)cc1 (centres unmarked)	-67.8%
O=C(c1cccc(-c2ccco2)c1)N1CCCC(N2CCN(c3ccc(F)cc3)CC2)C1 (centres unmarked)	-78.5%
O=C(O)CCN1C(=O)CC(N2C(=O)/C(=C/c3ccc(Cl)cc3)SC2=S)C1=O (centres unmarked)	18.8%
COc1cccc(C(=O)/C=C/Nc2ccc(S(=O)(=O)Nc3nc(C)cc(C)n3)cc2)c1	-1.4%
C=C(C)C(=O)Nc1ccc2c(c1)OCCOCCOCCO2	-26.4%
CCCCOc1cccc(C(=O)NC(=S)Nc2cccc(NC(=O)c3ccccc3Cl)c2)c1	-8.49%
NNC(=O)CCN1CCN(Cc2ccccc2)CC1	17%
CCNCCC(CCC(C)C)c1ccc2c(c1)OCO2 (centres unmarked)	-72%
COc1ccc(C(=O)C2CCN(CC(=O)Nc3ccc(OC)cc3OC)CC2)cc1	-18.1%
O=C1C=C(NCc2ccncc2)CC(c2ccccc2)C1 (centres unmarked)	-70.7%
CC1CN(C(=O)CN2C(=O)c3ccccc3C2=O)CC(C)O1 (centres unmarked)	6.42%
Cc1noc(C)c1COc1cccc(C(=O)Nc2ccc3c(c2)OCO3)c1	9.81%
Cc1cc(C(=O)N2CC=C(c3ccccc3)CC2)c2ccccc2n1	-52.9%

SMILES	hERG current change (%, negative = inhibition) at 10uM
COc1cccc(-n2cc(CNCc3cn(C)nc3-c3ccccc3F)cn2)c1	-19.3%
CC(C)c1ccc(OCC(=O)Nc2ccc(S(=O)(=O)Nc3ccccn3)cc2)cc1	10.7%
CNc1oc(/C=C/c2ccccc2)nc1C#N	8.33%
O=C1CC(N2CCCCC2)C(=O)N1c1ccccc1 (centres unmarked)	-3.42%
Cc1cc(/C=C(/C#N)C(=O)O)c(C)n1-c1cccc2ccccc12	20.1%
CCCS(=O)(=O)N1CCN(Cc2ccncc2)CC1.O=C(O)C(=O)O	10.8%
COC(=O)c1ccc(OC(=O)CCS(=O)(=O)c2ccc(C)cc2)cc1	-16.4%
COc1ccc(Cc2nnc(SCC(=O)Nc3ccc(C)cc3C)[nH]c2=O)cc1	-16.8%
Cc1cc(NCCCN2CCOCC2)n2ncc(-c3ccc(Cl)cc3)c2n1	0.66%
Cn1c(SCc2nc(-c3ccc(Br)cc3)no2)nnc1-c1ccco1	-49.6%
O=C(c1ccccc1)c1ccc(N=Nc2c(O)[nH]c(=O)[nH]c2=O)cc1	1.15%
O=S(=O)(NCc1cccnc1)c1ccc(Cl)s1	6.91%
O=C(O)c1ccc2c(c1)OCCCO2	4.27%
CCN(CC)CCNC(=O)c1ccc(Cl)c(S(=O)(=O)N2CCCCCC2)c1.Cl	-67.4%
COCCCNc1nc2c(c(=O)[nH]c(=O)n2C)n1CC(O)COc1cccc(C)c1 (centres unmarked)	-2.66%
Cc1cc(S(=O)(=O)NCc2cccnc2)ccc1F	-3.24%
Cc1c(C(=O)OCC(=O)N(C)Cc2ccccc2)oc2ccccc12	-29.4%
O=C(CNC(=S)N(CCCN1CCOCC1)Cc1cccs1)NC1CCCCC1	-31.2%
CC(C)Oc1ccc(C(=O)NC2CCN(Cc3ccccc3)CC2)cc1	-60.8%

SMILES	hERG current change (%, negative = inhibition) at 10uM
CCc1c(C)sc(NC(=O)c2cc(-c3ccc(O)cc3)on2)c1C#N	11.2%
COC(C(=O)Nc1ccnn1C1CCN(Cc2ccc(Cl)s2)CC1)c1ccccc1 (centres unmarked)	-5.29%
CCCOc1ccccc1-c1nc2n[nH]nc2c(=O)[nH]1	-56.3%
CCC[N+]12CCC(CC1)C(=C(c1ccccc1)c1ccccc1)C2.[Br-]	-70.1%
CN(Cc1ccccc1)S(=O)(=O)c1ccc(OCC(=O)NCc2ccccn2)cc1	-32.6%
CN(c1ccc(C(=O)N2CCN(Cc3ccc4c(c3)OCO4)CC2)cc1)S(=O)(=O)c1ccccc1	-38.3%
CCCCN(C)CCNC(=O)c1cc(-c2cccnc2)nc2ccc(S(=O)(=O)N3CCC(C)CC3)cc12	-35.5%
COc1ccc(CCN(Cc2ccc(C(C)C)cc2)S(=O)(=O)c2ccc(S(=O)(=O)N(C)C)cc2)cc1OC	-11.1%
CN1C(C(=O)NCc2cccc(C(F)(F)F)c2)CC2Cn3c(nc4cc(Cl)c(Cl)cc43)C21 (centres unmarked)	-73.6%
Cc1[nH]nc2c1C(c1ccco1)C(C#N)=C(N)O2 (centres unmarked)	18.4%
CC(C)(Oc1ccc(Cl)cc1)C(=O)NC1CCN(Cc2ccccc2)CC1	-70.4%
CCn1c(SCC(=O)N/N=C/C(C)=C\c2ccco2)nnc1-c1ccccc1	-39%
Cc1ccc(S(=O)(=O)N(C)CC(=O)O/N=C(\N)c2cccc([N+](=O)[O-])c2)cc1	-66.8%
COC(=O)CCCCCCCCCC[N+]1(C)CCCCC1.[I-]	-0.248%
CCOC(=O)Cc1csc(NS(=O)(=O)c2ccc([N+](=O)[O-])cc2)n1	7.89%
CC1CC(C)CN(c2oc(-c3ccco3)nc2C#N)C1 (centres unmarked)	0.193%
COc1ccc(-c2cc(C)nc(SCC(=O)c3cccc([N+](=O)[O-])c3)n2)cc1	0.439%
CC(C)(C)c1ccc(Cn2nnc3c(=O)[nH]c(C4CCN(C(=O)Cc5cccs5)CC4)nc32)cc1	-4.81%
